This note sets out measurements from PubChem BioAssay.

The list shows a part of the results. Activity calls are given as the source filed them. Unless noted, no stated cut-off is given here; in the data, active means activity above about 50%; inactive means the rest.

Assay [1] concerns the target Tumor necrosis factor receptor superfamily member 10B (Homo sapiens) (UniProt O14763). Nature of the assay: caspase-8 TRAIL sensitization, hit retest, confirmation, cell-based, NB7+caspase-8, with/without TRAIL, luminescence panel (AID 651596). Conditions: NB7 neuroblastoma + caspase-8, TRAIL sensitization, luminescence viability, with TRAIL, mean of runs, at 10 µM, stronger effect = higher value.

Test in assay [2]: as above
As to conditions: NB7 neuroblastoma + caspase-8, without TRAIL, luminescence viability, without TRAIL, mean of runs, at 10 µM.

Assay [3] deals with Tumor necrosis factor receptor superfamily member 10B (Homo sapiens) (UniProt O14763). The assay is described as follows: TRAIL sensitizers in caspase-8 expressing neuroblastoma cells, dose response, NB7 cells plus caspase-8, luminescence, panel (AID 652002). As to conditions: NB7 neuroblastoma +caspase-8, TRAIL sensitization, luminescence viability, NB7+Caspase-8, with TRAIL, run 1; at 12.5 µM (top of the series).

Assay [4] shares this target. Described as above. As to conditions: NB7 neuroblastoma +caspase-8, TRAIL sensitization, luminescence viability, NB7+Caspase-8, with TRAIL, run 2; at 12.5 µM (top of the series).
Test in assay [5]: as above
As to conditions: NB7 neuroblastoma +caspase-8, no TRAIL, compound-alone cytotoxicity counter-screen, luminescence viability, NB7+Caspase-8, run 1; at 12.5 µM (top of the series).

Test in assay [6]: as above
Conditions: NB7 neuroblastoma +caspase-8, no TRAIL, compound-alone cytotoxicity counter-screen, luminescence viability, NB7+Caspase-8, run 2; at 12.5 µM (top of the series). Background: The purpose of a counterscreen is to sort out artefacts and off-target activity.

Assay [7] addresses 72 kDa type IV collagenase (Homo sapiens) (UniProt P08253). The assay is described as follows: MMP-2 protease inhibition counter-screen, confirmation, counter-screen for CSN deneddylation inhibitor project, biochemical, fluorescence, single concentration (AID 720655;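 active means corrected plate-normalized z-score of 5 or more, or -5 or less, or inhibition of 15% or more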;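 further: plate controls were DMSO wells with enzyme for no effect and buffer wells lacking MMP-2 for full effect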). Conditions: recombinant MMP-2, FRET substrate fluorescence, 60 min; at 16.6 µM.
For assay [8], the target named is Prothrombin (Bos taurus) (UniProt P00735). The assay is described as follows: bovine thrombin inhibition counter-screen, confirmation, counter-screen for CSN deneddylation inhibitor project, biochemical, fluorescence polarization, single concentration (AID 720656;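 active means inhibition at or above a set limit, with a fluorescence interference ratio between 0.5 and a set maximum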). As to conditions: bovine thrombin cleavage of Ub4-pepOG, at 16.6 µM, stronger effect = higher value.
Prothrombin (Bos taurus), sequence (P00735 whole entry, looked up): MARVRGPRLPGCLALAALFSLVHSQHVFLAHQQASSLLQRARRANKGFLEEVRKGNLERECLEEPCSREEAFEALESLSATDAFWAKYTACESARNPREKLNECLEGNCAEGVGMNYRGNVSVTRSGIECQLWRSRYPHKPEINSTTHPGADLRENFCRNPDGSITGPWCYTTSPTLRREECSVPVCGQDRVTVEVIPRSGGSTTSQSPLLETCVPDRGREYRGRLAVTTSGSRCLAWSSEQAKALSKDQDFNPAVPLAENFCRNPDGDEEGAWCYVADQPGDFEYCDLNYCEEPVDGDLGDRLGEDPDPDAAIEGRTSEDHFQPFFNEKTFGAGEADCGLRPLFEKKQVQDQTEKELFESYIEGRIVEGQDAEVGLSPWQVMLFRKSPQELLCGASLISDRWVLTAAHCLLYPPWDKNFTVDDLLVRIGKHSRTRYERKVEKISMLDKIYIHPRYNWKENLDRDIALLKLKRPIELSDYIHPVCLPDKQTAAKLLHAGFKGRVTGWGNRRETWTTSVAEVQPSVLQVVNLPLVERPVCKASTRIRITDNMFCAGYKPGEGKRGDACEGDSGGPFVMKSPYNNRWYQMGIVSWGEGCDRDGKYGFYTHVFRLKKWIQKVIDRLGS

Tumor necrosis factor receptor superfamily member 10B (Homo sapiens), sequence (O14763 whole entry, looked up): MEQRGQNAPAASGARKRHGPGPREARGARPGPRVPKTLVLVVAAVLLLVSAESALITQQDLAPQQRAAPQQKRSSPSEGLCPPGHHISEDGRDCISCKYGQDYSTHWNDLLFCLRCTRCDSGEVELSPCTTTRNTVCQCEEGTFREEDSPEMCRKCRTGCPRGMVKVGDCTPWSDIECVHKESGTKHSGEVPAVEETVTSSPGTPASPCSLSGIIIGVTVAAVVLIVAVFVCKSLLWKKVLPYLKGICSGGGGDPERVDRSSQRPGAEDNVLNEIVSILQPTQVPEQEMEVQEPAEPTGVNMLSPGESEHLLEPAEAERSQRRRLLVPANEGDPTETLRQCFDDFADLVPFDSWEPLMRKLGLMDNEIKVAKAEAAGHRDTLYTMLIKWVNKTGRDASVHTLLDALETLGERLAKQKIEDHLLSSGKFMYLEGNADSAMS
72 kDa type IV collagenase (Homo sapiens), sequence (P08253 whole entry, looked up): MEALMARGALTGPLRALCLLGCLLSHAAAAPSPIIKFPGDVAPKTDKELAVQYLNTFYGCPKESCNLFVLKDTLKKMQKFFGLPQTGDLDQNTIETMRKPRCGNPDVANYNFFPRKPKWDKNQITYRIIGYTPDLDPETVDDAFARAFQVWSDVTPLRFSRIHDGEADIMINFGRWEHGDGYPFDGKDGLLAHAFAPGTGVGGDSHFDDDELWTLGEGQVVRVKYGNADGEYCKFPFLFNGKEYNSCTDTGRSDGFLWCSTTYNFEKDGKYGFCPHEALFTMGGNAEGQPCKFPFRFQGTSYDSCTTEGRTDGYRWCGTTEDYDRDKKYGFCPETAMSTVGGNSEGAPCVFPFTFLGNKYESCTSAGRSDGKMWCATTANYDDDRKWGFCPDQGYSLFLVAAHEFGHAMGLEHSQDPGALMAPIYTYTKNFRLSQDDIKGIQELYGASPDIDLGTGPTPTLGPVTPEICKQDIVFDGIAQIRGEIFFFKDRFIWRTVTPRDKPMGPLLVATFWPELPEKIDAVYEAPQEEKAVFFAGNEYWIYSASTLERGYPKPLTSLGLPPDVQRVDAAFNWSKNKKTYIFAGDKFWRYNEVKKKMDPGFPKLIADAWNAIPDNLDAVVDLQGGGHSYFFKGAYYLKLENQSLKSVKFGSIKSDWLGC

As for `CCOC(=O)[C@]12Cc3cc(C)ccc3[C@H]1N(C1CCCCC1)C(=O)c1ccccc12`, the activity is 95.3% in assay [1] and 96.5% in assay [2].
On the same counts, the results for `COc1ccc(CC2NCC(O)C2OC(C)=O)cc1` (centres undefined) are 90.1% and 93.8%.
In the same order, the values of `CCOC(=O)[C@]12Cc3cc(OC)ccc3[C@H]1N(C1CCCCC1)C(=O)c1cc(OC)ccc12` are 57.6% and 75.7%.
`C[C@@H]1O[C@@H](O[C@@H]2C=C3CC[C@@H]4C(CC[C@]5(C)[C@@H](c6ccc(=O)oc6)CC[C@]45O)[C@@]3(C)CC2)[C@H](O)[C@H](O)[C@H]1O` (some centres undefined): the activity came to 82.4% in assay [1] and 91.5% in assay [2].
On the same counts, the results for `NC(=S)c1cn(C2OC(CO)C(O)C2O)c2ncnc(N)c12` (centres undefined) are 59.4% and 91.2%.
Turning to `CCOC(=O)[C@]12Cc3cc(Cl)ccc3[C@H]1N(Cc1ccccc1)C(=O)c1cc(OC)ccc12`, the activity in assay [1] amounted to 91.9%; in assay [2], 97.9%.
On the same counts, the results for `CC(=O)OCC12CC(OC(=O)CC(C)C)C(C)=CC1OC1C(O)C(OC(C)=O)C2(C)C12CO2` (centres undefined) are 93% and 97.6%.
On the same counts, the results for `Oc1ccc(-[n+]2c(-c3ccccc3)cc(-c3ccccc3)cc2-c2ccccc2)cc1` are 90.3% and 59.6%.
On the same counts, the results for `CCOC(=O)[C@]12Cc3cc(Cl)ccc3[C@H]1N(C1CCCCC1)C(=O)c1ccccc12` are 98.5% and 99.3%.
Consider `CN(C)C(=O)O/N=C(\N)COc1ccc(C(C)(C)C)cc1`, for which the activity in assay [1] was determined as 96.8%; in assay [2] it was 98.2%.
On the same counts, the results for `CC12CCC(O)CC1CCC1C2CCC2(C)C(C3=CC(=O)OC3)C(O)CC12O` (centres undefined) are 80.4% and 53.5%.
On to `Cc1ccc(NC(=O)CN2C(=O)CN=C(c3ccccc3)c3cc(Cl)ccc32)cc1`, for which the figures for the activity in assay [1] and in assay [2] were 78.1% and 85%, respectively.
In the same order, the values of `CNC(=O)Oc1ccc(-c2cn3cc(Cl)ccc3n2)cc1` are 85.8% and 84.1%.
On the same counts, the results for `Clc1ccc(C[n+]2c(-c3ccccc3)cc(-c3ccccc3)cc2-c2ccccc2)cc1` are 79.1% and 65.9%.
In the same order, the values of `CCC(C)C1NC(=O)C(NC(=O)C(CC(C)C)N(C)C(=O)C2CCCN2C(=O)C(C)O)C(C)OC(=O)C(Cc2ccc(OC)cc2)N(C)C(=O)C2CCCN2C(=O)C(CC(C)C)NC(=O)[C@H](C)C(=O)[C@H](C(C)C)OC(=O)CC1O` (some centres undefined) are 96.9% and 98.2%.
Turning to `CCOC(=O)[C@]12Cc3cc(Cl)ccc3[C@H]1N(C(C)C)C(=O)c1ccccc12`, the activity worked out at 79.3% in assay [1] and 85.9% in assay [2].
On the same counts, the results for `C=CCn1c(O)c(C(C)=NCc2cc(OC)cc(OC)c2)c(=O)[nH]c1=O` are 79.5% and 84.8%.
On the same counts, the results for `CCOC(=O)[C@]12Cc3c(cc(OC)c(OC)c3OC)[C@H]1N(C1CCCCC1)C(=O)c1ccccc12` are 95.8% and 98%.
In the same order, the values of `CC(C)(O)/C=C/C(=O)C(C)(O)C1C(O)CC2(C)C3CC=C4C(C=C(O)C(=O)C4(C)C)C3(C)C(=O)CC12C` (centres undefined) are 46.5% and 81.1%.
On to `CN(C)C(=O)Oc1ccc(OCc2nc3ccccc3[nH]2)cc1`, for which the values for the activity in assay [1] and in assay [2] were 75.7% and 78.1%, respectively.
On the same counts, the results for `CCOc1ccc(-c2c(C)n(-c3ccc(OCC)cc3)c3[n+]2CCCCC3)cc1` are 61% and 63%.
For `CC(C)CCn1c(=O)c(C(=O)Nc2ccccc2S(N)(=O)=O)c(O)c2ccccc21`, the figures for the activity in assay [1] and in assay [2] were 55.4% and 45.3%, respectively. For the same compound, the activity, % sensitization is -2.11% in assay [3], -8.54% in assay [4], -27.8% in assay [5] and -20% in assay [6].
Consider `CCOC(=O)[C@]12Cc3cc(Cl)ccc3[C@H]1N(CC(=O)OC)C(=O)c1ccccc12`, for which the activity is 40.5% in assay [1] and 64% in assay [2].
With `CCOC(=O)[C@]12Cc3cc4ccccc4cc3[C@H]1N(Cc1ccccc1)C(=O)c1ccccc12`, the results for the activity in assay [1] and in assay [2] were 52.8% and 54.6%, respectively. The activity, % sensitization in assay [3] came to 18.4%; in assay [4] it was 31.7%; in assay [5], 6.91%; in assay [6] it was 3.45%.
Take `CC12CCC3C(CCC4(O)CC(O)CCC34C=NO)C1(O)CCC2C1=COC(=O)C1` (centres undefined): the activity in assay [1] came out at 91%; in assay [2], 92.7%.
In the same order, the values of `C[C@H]1O[C@@H](OC2CC[C@]3(C=O)[C@H]4CC[C@]5(C)[C@@H](C6=CC(=O)OC6)CC[C@]5(O)[C@@H]4CC[C@]3(O)C2)CC2OC(C)(C)OC21` (some centres undefined) are 85.6% and 92.4%.
On the same counts, the results for `CC(C)N(C(=O)CCl)c1ccccc1` are 98% and 98.3%.
On the same counts, the results for `CC(C)(C)n1cc(C(=O)c2ccc3ccccc3c2O)cn1` are 55.8% and 51%.
In the case of `Cc1ccccc1-[n+]1c(-c2ccccc2)cc(-c2ccccc2)cc1-c1ccccc1`, the values for the activity in assay [1] and in assay [2] were 75.7% and 64.1%, respectively.
On the same counts, the results for `CC12CCC(O)CC1CCC1C2CCC2(C)C(C3=CC(=O)OC3)CCC12O` (centres undefined) are 87.3% and 91.6%.
With `CCCC1(CCC)C(=O)NC(=NCc2ccccc2)NC1=O`, the activity in assay [1] worked out at 51.6%; in assay [2] it was 20.8%. Besides, the activity, % sensitization was -11.1% in assay [3], 5.29% in assay [4], -4.21% in assay [5] and -22.9% in assay [6].
In the case of `CCCOC(=O)c1ccc(-[n+]2c(-c3ccccc3)cc(-c3ccccc3)cc2-c2ccccc2)cc1`, the figures for the activity in assay [1] and in assay [2] were 74.7% and 68.3%, respectively.
Take `COC(=O)C12OCC34C(CC5C(C)=C(O)C(=O)CC5(C)C3C(O)C1O)OC(=O)C(OC(=O)/C=C(\C)C(C)C)C24` (centres undefined): the activity in assay [1] worked out at 94.8%; in assay [2], 97.5%.
On the same counts, the results for `CC1OC(OC2C=C3CCC4C(CCC5(C)C(c6ccc(=O)oc6)CCC45O)C3(C)CC2)C(O)C(OC2OC(CO)C(O)C(O)C2O)C1O` (centres undefined) are 83.1% and 91.9%.
In the same order, the values of `CN(C)CC(C(=O)Cc1ccccc1)c1ccccc1` (centres undefined) are 37.9% and 96.3%.
For `CC1CCC(C(C)C)C(OC(=O)Cn2c(COc3ccccc3)[n+](C)c3ccccc32)C1` (centres undefined), the activity turned out to be 66.9% in assay [1] and 57.7% in assay [2].
On to `CNC(=O)O/N=C(\N)Cc1csc2ccc(Cl)cc12`, for which the figures for the activity in assay [1] and in assay [2] were 87.3% and 91.2%, respectively.
On the same counts, the results for `COc1ccc2nc(-c3ccc(CN4CCC(n5c(=O)[nH]c6ccccc65)CC4)cc3)c(-c3ccccc3)nc2c1` are 39.8% and 24.9%.
In the same order, the values of `COc1ccc(-[n+]2c(-c3ccccc3)cc(-c3ccc(C)cc3)cc2-c2ccccc2)cc1` are 74.3% and 64.8%.
In the case of `Nc1ncnc2c1ccn2[C@@H]1O[C@H](CO)[C@@H](O)[C@H]1O`, the activity in assay [1] stood at 97.7%; in assay [2], 97.9%.
On the same counts, the results for `CCOC(=O)[C@]12Cc3cc(OC)ccc3[C@H]1N(C(C)C)C(=O)c1cc(OC)ccc12` are 28% and 45%.
In the same order, the values of `CCOC(=O)[C@]12Cc3cc(OC)ccc3[C@H]1N(C1CCCCC1)C(=O)c1ccccc12` are 91.9% and 94.1%.
With `COc1ccc(N2C(=O)/C(=C/c3ccco3)C(=O)NC2=S)cc1`, the inhibition – broadly, how much of the control response was suppressed – is 38.2% (active) in assay [7] and 24.5% (active) in assay [8].
In the case of `CCOC(=O)[C@]12Cc3ccc(C)cc3[C@H]1N(C1CCCCC1)C(=O)c1cc(OC)ccc12`, the results for the activity in assay [1] and in assay [2] were 97.5% and 98%, respectively.
In the same order, the values of `COc1ccc(-n2nnnc2C(c2cc3ccccc3o2)N2CCC(n3c(=O)[nH]c4ccccc43)CC2)cc1` (centres undefined) are 69.4% and 62.5%.
In the same order, the values of `CC1CC(C)CC(C)C(O)C(C#N)=CC=CCC(C2CCCC2C(=O)O)OC(=O)CC(O)C(C)C1` (centres undefined) are 94% and 98.7%.
On the same counts, the results for `CCCCCN1C(=O)c2cc(OC)ccc2[C@@]2(C(=O)OCC)Cc3cc(Cl)ccc3[C@@H]12` are 87.2% and 92.8%.
In the case of `CCOC(=O)[C@]12Cc3cc4ccccc4cc3[C@H]1N(Cc1ccccc1)C(=O)c1cc(OC)ccc12`, the activity came out at 46.5% in assay [1] and 53.2% in assay [2]. Besides, the activity, % sensitization in assay [3] was determined as 23.8%; in assay [4], 23.6%; in assay [5], 7.37%; in assay [6] it was 2.99%.
Take `CC[C@H](C)[C@@H]1NC(=O)CNC(=O)c2csc(n2)[C@H](C(C)(C)O)OC(=O)C(C)(C)[C@H](CCCC(C)(Cl)Cl)OC(=O)c2csc1n2`: the activity in assay [1] is 53.5%; in assay [2] it was 78.6%.
